Holding throughout (experiment): PBM binding z-score (relative to random genomic background probes); higher = stronger binding; sequences stand for … in GC…GCGATTGACAGCGTAGAATGAAGG
Assay [1] deals with RARb homodimer (NR concentration 270 nM). In outline:
(§1)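 Regression normalization was applied to scanned fluorescence from custom Agilent 4×180K protein-binding microarrays. Before scanning, arrays were incubated 1 h with ligand-free nuclear receptor dimers, and binding was detected with antibodies against each partner (one per run). Binding z-scores use the random background probes as reference.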

Assay [2] concerns RARg:RXRa (NR concentration 270 nM, RXRa partner concentration 90 nM). In outline: as §1
Assay [3] deals with RARg homodimer (NR concentration 270 nM). In outline:
as §1

The subject of assay [4] is RXRa DBDmut IVT, anti-RXR (DBD mutation: RXRa K156A/R161A, NR concentration 90 nM). The method in brief: as §1
Assay [5] has as its system RXRa homodimer (NR concentration 180 nM). The method in brief:
as §1

Assay [6] relates to THRa:RXRa (NR concentration 90 nM, RXRa partner concentration 90 nM). In outline: as §1
The subject of assay [7] is THRa homodimer (NR concentration 90 nM). In outline: as §1
Assay [8] has as its system VDR:RXRa (NR concentration 270 nM, RXRa partner concentration 90 nM). In outline:
as §1

Assay [9] relates to VDR homodimer (NR concentration 270 nM). The method in brief: as §1

Here are results for 16 sequences from the supplement of paper PMC6555819.

Take AGAAAGAGGGCAATGAGTTGATAGCACGGGTGGC: the PBM binding z-score is 1.65 in assay [1]; 1.64 in assay [2]; 2.08 in [3]; 1.7 in assay [4]; 1.07 in assay [5]; 0.681 in assay [6]. Further, the PBM binding z-score in assay [7] was -0.101; in assay [8] it was 5.59; in [9] it was 3.05.
Turning to CCTACTGGGCTATCAGGTCATTGATATCAACGTT, the PBM binding z-score is 2.18 in assay [1]; 1.56 in [2]; 1.35 in [3]; 0.092 in assay [4]; 0.965 in assay [5]; 3.1 in [6]. In addition, the PBM binding z-score in [7] stood at 2.44; in [8] it was 1.36; in assay [9], 1.01.
Take TCTCGGAGCACACGAAGGTCAGAGCTTTCCAGAG: the PBM binding z-score in [1] was 2.66; in assay [2], 2.84; in assay [3], 1.83; in assay [4], -0.242; in assay [5] it was 1.7; in assay [6], 1.35. Moreover, the PBM binding z-score in assay [7] was -0.853; in assay [8] it was 0.634; in [9], -0.73.
Consider TCGAGTAGGTTACCAATGGGGTATTCAGCTTTCT, for which the PBM binding z-score was found to be 0.128 in [1]; 0.0634 in assay [2]; 0.354 in [3]; 0.563 in [4]; 0.443 in [5]; 0.253 in [6]. Besides, the PBM binding z-score is -0.473 in [7] and -0.39 in assay [9].
As for TCTAGCAGGCCAGAGGGTCACCCAAGAGGTACGG, the PBM binding z-score in assay [1] was 2.74; in assay [2] it was 3.04; in [3], 2.17; in assay [4], -0.135; in assay [5], 2.96; in [6], 1.97. The PBM binding z-score stood at 0.143 in [7], 1.71 in [8] and 0.203 in assay [9].
Take CGAACGACGGCATGAGTTGATAGCAAATGCCGAT: the PBM binding z-score in [1] is -1.1; in assay [2], -0.397; in assay [3] it was -0.191; in assay [4], -0.218; in assay [5] it was -0.57; in [6] it was -0.799. In addition, the PBM binding z-score in assay [7] is -1.12; in [8], -0.72; in [9], -0.0876.
CCTCGGAGGACAAAAGGAGGTCAGAGCTGCCAGA: the PBM binding z-score in [1] was determined as 3.07; in [2] it was 3.24; in [3], 2.75; in assay [4] it was 0.256; in [5], 1.82; in assay [6], 2.5. Besides, the results for the PBM binding z-score in assay [7], in [8] and in assay [9] were 0.878, 1.97 and 1.23, respectively.
With TCTTGTAAATCAGCAGGTTAAGAAAGCTGGCCAA, the PBM binding z-score is -0.0241 in assay [1]; -0.0885 in assay [2]; -0.347 in [3]; 0.924 in assay [4]; 0.361 in [5]; 0.32 in [6]. The PBM binding z-score in [7] was -0.393; in assay [8] it was 0.539; in assay [9], -0.269.
Consider AGAACGAGGGTAATGAGTTGATAGCACGGGTGGC, for which the PBM binding z-score is -0.134 in [1]; 0.312 in [2]; 0.371 in assay [3]; 0.405 in assay [4]; 0.5 in assay [5]; -0.0331 in assay [6]. Besides, the values for the PBM binding z-score in assay [7] and in [9] were -0.615 and 1.53, respectively.
For CGTCCAAGGTCAAAAGTCAGTGAAGAGATGACGG, the PBM binding z-score in assay [1] came out at 3.25; in assay [2], 5.69; in [3], 5.8; in assay [4], 3.57; in assay [5], 6.1; in [6], 3.41. The PBM binding z-score was 1.3 in assay [7], 3.74 in assay [8] and 1.86 in assay [9].
Turning to CGAACTAGGTCATTCAGGACAGTGAATACATTGA, the PBM binding z-score amounted to 2.72 in assay [1]; 3.7 in assay [2]; 4.69 in assay [3]; 2.77 in assay [4]; 2.8 in assay [5]; 3.63 in assay [6]. The PBM binding z-score in assay [7] is 2.13; in assay [8], 4.46; in assay [9], 2.27.
As for GGAACGAGGGCATTCGAGTTGATAGAATGGCGAT, the PBM binding z-score in [1] amounted to 0.53; in assay [2], 1.01; in assay [3], 1.5; in assay [4], 2.88; in assay [5], 0.761; in assay [6], 3.35. In addition, the PBM binding z-score in [7] was -0.605; in [8], 3.62; in assay [9], 3.02.
Turning to TCTCGGAGGACACGAAAGGTCAGAGCGCGACATC, the PBM binding z-score was found to be 4.91 in [1]; 5.18 in [2]; 5.35 in assay [3]; 1.09 in [4]; 4.3 in [5]; 3.82 in assay [6]. Also, the PBM binding z-score was 1.12 in assay [7], 3.45 in assay [8] and 1.22 in [9].
For the sequence CAAACTAGGTCACGAATGGTCAAAGTCGAATGAC, the PBM binding z-score in assay [1] was found to be 3.87; in assay [2], 4.77; in assay [3], 5.18; in assay [4] it was 1.61; in assay [5], 3.82; in [6], 3.74. The PBM binding z-score in assay [7] is 1.51; in assay [8], 3.05; in assay [9], 0.784.
As for CTCGAAAGGTCGGTTGAGGTGCGTATACGGATAA, the PBM binding z-score came to 1.76 in assay [1]; 2.59 in assay [2]; 2.85 in assay [3]; 0.676 in assay [4]; 2.12 in assay [5]; 3.88 in assay [6]. Moreover, the PBM binding z-score in [7] is -0.208; in assay [9], 0.626.
Regarding CGTCCAAGGTCAAAGTTCAGTGAAGAGATGACGG, the PBM binding z-score in assay [1] amounted to 4.6; in assay [2], 7.44; in assay [3], 7.1; in assay [4], 4.25; in assay [5] it was 8.84; in assay [6], 4.31. Further, the PBM binding z-score stood at 1.92 in [7] and 4.39 in assay [9].
